CHX counter = Cycloheximide Counterscreen for Small Molecule Inhibitors of Shiga Toxin; max response, %; actives 12% (n = 300,000); AID 2314, 2010; cell reporter, cycloheximide protein synthesis inhibition counterscreen; in the data active means max response mostly above about 13%, no sharp cut-off; inactive means mostly below about 14%; further: read at 38.3 µM for the half of the compounds with a filed dose
SARS PLP yeast = qHTS of Yeast-based Assay for SARS-CoV PLP | S. cerevisiae expressing SARS-CoV PLpro, growth rescue | Potency, µM (doses to about 32.9 µM), most hits filed as activators | actives 0.19% (n = 330,000) | AID 485353, 2010; further: nearly all actives have a fitted effect of over 55% in size
Shiga inhibitor = A qHTS for Small Molecule Inhibitors of Shiga Toxin; Vero cells, Shiga toxin protein synthesis inhibition reporter; inhibition, % at 38.7 µM; actives 9.2% (n = 290,000); in the data active means inhibition mostly above about 28%, no sharp cut-off; inactive means mostly below about 43%
NS1 inh = qHTS Assay for Inhibitors of Influenza NS1 Protein Function; Potency, µM (doses to about 46.1 µM); actives 0.4% (n = 270,000); further: actives are rising curves; nearly all actives have a fitted effect of over 50% in size
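Recovery from NS1-induced slow growth read by OD600 in budding yeast switched to galactose assay medium (pH 6.0, -URA) at 1:100 dilution. Compound 23 nl per well; the matching strain lacking NS1 serves as control.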
Each line names hits and unclear results; the compound was inactive in the other large screens. Most compounds without a hit are left out; they make up all but 12% or so of the library. Unless noted, the call rests on the fitted dose curve.

CN(C)C(=O)Oc1ccc(OC(=O)c2ccccc2)cc1	CHX counter 39, Shiga inhibitor 20
CCCCCC(=O)Nc1sc(C)c(C)c1C#N	CHX counter 42.3, Shiga inhibitor active
C(=N\Nc1nc2ccccc2s1)/c1ccc2c(c1)OCO2	CHX counter 72, Shiga inhibitor 90
Cc1c(NCc2nc3ccccc3[nH]2)c(=O)n(-c2ccccc2)n1C	CHX counter 29
COc1ccc2nc(NC(=O)CNS(=O)(=O)c3cccs3)sc2c1	none
COc1cccc(COC(=O)CCNC(=O)c2ccc(Br)cc2)c1OC	none (no result: CHX counter, Shiga inhibitor, NS1 inh)
Cc1ccc2nc(NC(=O)COC(=O)c3ccco3)sc2c1	CHX counter 34.5, Shiga inhibitor 86.3 (no result: SARS PLP yeast)
Cc1ccccc1NC(=O)CC(=O)Nc1ccccc1C	none
CCN(Cc1ccccc1)c1ccc(N=Nc2nn(C)c(C)c2[N+](=O)[O-])cc1	CHX counter 17, NS1 inh inconclusive
Oc1ccc(COCc2ccccc2)c2cccnc12	CHX counter 68, Shiga inhibitor 147
Cc1ccc(-c2csc(NC(=O)CCNC(=O)c3ccccc3Cl)n2)cc1	none
CC(=O)c1cnc(Nc2nc(C)c3cccc(C)c3n2)nc1C	none
Cc1cc(/C=C(\C#N)C(=O)NCc2cccs2)c(C)n1-c1ccc([N+](=O)[O-])cc1	none
CC(=O)N1c2ccc(Cl)cc2C2OCCC2C1c1ccco1 (configuration not stated)	none
Cc1cc(NC(=O)Nc2ccc(OCc3ccccc3)cc2)n(C)n1	none
N/C(=N\OC(=O)C1CCCCC1)c1cccc(Br)c1	none
O=C1/C(=C/C=C/c2ccccc2)Oc2c1ccc(O)c2CN1CCN(CCO)CC1	none
Cc1nnc(NC(=O)Nc2cccc(Cl)c2)s1	CHX counter 50.9, Shiga inhibitor 79.8
O=C(Nc1ccc2c(c1)OCCO2)c1cncc(Br)c1	CHX counter 23
O=C(Nc1nnc(CCc2ccccc2)s1)c1ccccc1	CHX counter 14, Shiga inhibitor 46
O=C(CSc1n[nH]c(=O)n1Cc1ccco1)c1ccc2c(c1)OCCO2	CHX counter 40, Shiga inhibitor 88
COc1cc(C2=NOC(C(=O)Nc3ccc(C(C)=O)cc3)C2)cc(OC)c1OC (configuration not stated)	CHX counter 29, Shiga inhibitor 81
Cc1ccsc1C(=O)OCC(=O)N1CCN(c2ccccc2)CC1	none (no result: CHX counter, Shiga inhibitor, NS1 inh)
NNS(=O)(=O)c1ccc(Sc2ccccn2)c([N+](=O)[O-])c1	CHX counter 15
CC1CCN(C2=C(NS(=O)(=O)c3ccccc3)C(=O)c3ccccc3C2=O)CC1	CHX counter 19.7
NC(N)=NC(=S)Nc1ccc(Cl)cc1	CHX counter 34, Shiga inhibitor 39
Cc1ccc(CCC(=O)Nc2ncc(Cc3cccc(Cl)c3Cl)s2)o1	none
CCc1ccc(NC(=O)c2ccccc2SC)cc1	CHX counter 31
COCCNC(=O)c1cc2oc3ccccc3c2n1C	CHX counter 62, Shiga inhibitor 89
CCn1cc(C(=O)OCC(=O)c2ccccc2)c(=O)c2ccc(C)nc21	none (no result: NS1 inh)
Fc1cc(Cl)c(OCc2noc(-c3ccsc3)n2)c(Cl)c1	CHX counter 21, Shiga inhibitor 35
N#Cc1cnc(SCCc2ccccc2)nc1N	CHX counter 24, Shiga inhibitor 39
O=C(Cn1cnc2ccccc2c1=O)c1ccc(OC(F)F)cc1	CHX counter 34, Shiga inhibitor 57
COc1ccc(NC(=S)N/N=C/c2ccc(F)c(F)c2)cc1	CHX counter 20, Shiga inhibitor 41
C/C(CCN1CCc2nc(-c3ccccc3)c(-c3ccccc3)cc2C1)=N\O[C@@H](C)c1cn([C@H](CO)Cc2ccccc2)nn1	none
Cc1ccc(CN2C(=O)C(C)(C)Oc3ccc(C(=O)N4CCCCC4)cc32)cc1	none
C[C@]12C=CC(=O)C=C1CC[C@@H]1[C@@H]2[C@@H](O)C[C@@]2(C)[C@H]1CC[C@]2(O)C(=O)COC(=O)CCC(=O)NCCc1ccc(O)cc1	none
O=C(O)c1ccc(CSCc2ccccc2Cl)o1	none
COc1ccccc1N=c1oc2cc(O)ccc2cc1C(=O)NCC1CCCO1 (configuration not stated)	CHX counter 17
CC(=O)Oc1ccc(C(=O)Nc2cc(C)ccc2NC(=O)COc2ccccc2)cc1	none
C=CCN(CC=C)CCOc1ccc2ccccc2c1	CHX counter 21
COc1ccc2[nH]c(=O)c(CN(CCCN(C)C)C(=O)Nc3ccc(F)cc3)cc2c1	NS1 inh inconclusive
CC(O)[C@H]1CNC(=O)C(=O)N1CCc1cccc(F)c1 (some centres not stated)	none
CCOC(=O)C1CCN(C(=O)c2cc3c(=O)n4ccccc4nc3s2)CC1	CHX counter 23
CSc1ccccc1NC(=O)COC(=O)c1c[nH]c(=O)[nH]c1=O	none
COC(=O)C1=C(C)NC(=O)NC1c1ccccc1Cl (configuration not stated)	none
CC(=O)N1CCn2c3ccc(C)cc3c3cccc1c32	CHX counter 23.8, Shiga inhibitor 47.1
CCCC(=O)Nc1ccccc1NC(=O)c1ccc2c(c1)OCO2	none
O=C(COc1ccccc1C(=O)Nc1ccccc1)c1ccc(Br)cc1	none
C=CCn1c(N)c(C(=O)NCCC2=CCCCC2)sc1=S	CHX counter 49.2, Shiga inhibitor 105.6
Cc1ccc2cc(C#N)c(NCCNC(=O)C3CC3)nc2c1C	none
COc1ccc(C(=O)NCCC2=CCCCC2)cc1OC1CCN(C(C)C)CC1	CHX counter 42, SARS PLP yeast inconclusive, Shiga inhibitor 42
CCOC(=O)C1(CCCc2ccccc2)CCN(C(=O)[C@@H]2C[C@@H](C)NC(=S)N2)CC1	none
O=C(NCc1ccco1)C(c1ccco1)N(Cc1cccs1)C(=O)Cn1nnc2ccccc21 (configuration not stated)	CHX counter 19.1, SARS PLP yeast inconclusive, Shiga inhibitor 51.5
Cc1ccc(-c2cnc(NCc3cc4c(cc3[N+](=O)[O-])OCO4)n2C)cc1C	none
O=C(OCc1c(-c2ccccc2)ncc2ccccc12)c1ccccc1C(F)(F)F	none (no result: CHX counter, Shiga inhibitor, NS1 inh)
Cc1nn(C)c(C)c1CNC(=O)Nc1ccc2c(c1)OCO2	CHX counter 37, Shiga inhibitor 65 (no result: NS1 inh)
COC(=O)c1ccc(/C=N/n2c(C)nc3ccccc3c2=O)cc1	CHX counter 20.7, Shiga inhibitor 41.2
O=C(O)c1cccc(C[C@H](Br)C(=O)O)c1	none (no result: CHX counter, SARS PLP yeast, Shiga inhibitor)
CCc1nnc(NC(=O)c2sc3nc4c(cc3c2N)CCCCC4)s1	CHX counter 42, Shiga inhibitor 46, NS1 inh inconclusive
Cc1noc(N)c1C(=O)Nc1ccc(C(C)(C)C)cc1	CHX counter 40, Shiga inhibitor 136
COc1ccc(C(=O)Nc2nc3ccc(OC)cc3s2)cc1	CHX counter 39, Shiga inhibitor 68
O=C(Nc1ccc(Cc2ccncc2)cc1)C1CCC(N2C(=O)C3CCCCC3C2=O)CC1 (configuration not stated)	none
Cc1ccc(-n2ncc3c(NNC(=O)c4ccco4)ncnc32)cc1Cl	CHX counter 57
Cc1ccc(-n2nc3ccc(N)cc3n2)cc1C	CHX counter 44, NS1 inh inconclusive (no result: Shiga inhibitor)
O=C(O)COc1ccccc1/C=N/NC(=O)CSc1nc2ccccc2s1	none
Cc1cc(C)n(Cc2cccc(C(=O)N/N=C/c3cccnc3)c2)n1	CHX counter 10.0

Screening results deposited in PubChem by National Center for Advancing Translational Sciences (NCATS).
